Compound activity (PubChem)
Rv3671c inh = inhibits the M. tuberculosis serine protease Rv3671c; P9WHR9; inhibition, % at 5.96 µM; actives 0.048% (n = 320,000); in the data active means inhibition above about 38%;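 further: extracellular domain of Rv3671c used as enzyme; 0% = enzyme with DMSO and 100% = no enzyme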
Target sequence (P9WHR9 whole entry, looked up, the tested form may be a part): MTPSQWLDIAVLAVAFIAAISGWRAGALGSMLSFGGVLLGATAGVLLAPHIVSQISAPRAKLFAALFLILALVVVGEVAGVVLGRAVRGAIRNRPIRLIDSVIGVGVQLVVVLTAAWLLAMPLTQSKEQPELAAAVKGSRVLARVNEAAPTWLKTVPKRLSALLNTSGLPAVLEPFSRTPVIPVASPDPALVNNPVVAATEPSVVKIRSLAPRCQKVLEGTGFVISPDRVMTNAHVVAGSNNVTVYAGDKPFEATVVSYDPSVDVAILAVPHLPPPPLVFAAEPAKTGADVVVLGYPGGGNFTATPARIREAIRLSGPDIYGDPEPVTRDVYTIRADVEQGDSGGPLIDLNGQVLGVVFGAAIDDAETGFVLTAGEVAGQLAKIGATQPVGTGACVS
FadD28 FP inh = inhibitors of Mycobacterium tuberculosis FadD28 bisubstrate binding; FadD28 bisubstrate probe binding, fluorescence polarization; inhibition, % at 12.5 µM; actives 0.22% (n = 360,000); AID 588549; in the data active means inhibition above about 8.5%, passing the limit was not always enough
Mtb UGM inh = Mtb UDP-galactopyranose mutase inhibition; AID 504406; P9WIQ1; purified UGM, fluorescence polarization probe displacement; actives 0.06% (n = 320,000); inhibition, % at 10 µM; in the data active means inhibition above about 10%, passing the limit was not always enough
Mtb betalactam = beta-lactam sensitization of Mtb H37Rv | actives 0.27% (n = 330,000) | M. tuberculosis H37Rv growth with meropenem, percent inhibition | inhibition, % at 25 µM | AID 434955;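 further: growth measured after seven days incubation then overnight dye step; 0% = bacteria only wells and 100% = bacteria with antibiotic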
Vc quorum ag-1 = quorum light induction in luxS cqsA deficient V. cholerae; V. cholerae BH1578 lux reporter, luminescence, 6 h; activation, % at 18.7 µM; actives 0.16% (n = 350,000); in the data active means activation mostly above about 9.7%, no sharp cut-off
MazF activator = MazEF (E. coli) toxin RNase activation. FAM/BHQ RNA-DNA oligo cleavage fluorescence, 5 h. activation, % at 20 µM. actives 0.32% (n = 350,000). AID 504720; in the data active means activation above about 50%
Target sequence (P0AE70 whole entry, looked up): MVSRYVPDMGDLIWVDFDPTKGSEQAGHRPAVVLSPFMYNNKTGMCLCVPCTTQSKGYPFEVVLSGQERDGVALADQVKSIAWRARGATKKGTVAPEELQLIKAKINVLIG
Vc quorum ag-2 = inducers of V. cholerae quorum light production without autoinducers | shares compounds with Vc quorum ag-1 | V. cholerae BH1578 lux reporter, luminescence, 6 h | activation, % at 50 µM | 620 tested, under 10 active | AID 602243
Active calls of the source: *; i = inactive; . = no result shown. Most compounds without a hit are left out; they make up all but 0.74% or so of the library. Unless noted, how the calls were made is not given here.

SMILES	Rv3671c inh	FadD28 FP inh	Mtb UGM inh	Mtb betalactam	Vc quorum ag-1	MazF activator	Vc quorum ag-2
CCSc1ncc(Cl)c(C(=O)Nc2ccccc2Cl)n1	-13	1	-1	4	-6	13	.
O=C(O)c1ccc(-c2ccc(/C=N/Nc3ccc([N+](=O)[O-])cc3)o2)cc1	1	0	-4	43	0	-1	.
CC1C(c2ccccc2)OCCN1C(=S)NC(=O)c1ccccc1 (stereo not given)	.	-1	.	.	i	1	.
Cc1cccc(C(=O)N2c3ccccc3C(=O)OC2c2ccc3c(c2)OCO3)c1 (stereo not given)	2	-1	3	-2	32*	1	4
CC(C)(C)OC(=O)N1CCC(NC(=O)c2[nH]cnc2C(=O)Nc2ccccc2F)CC1	.	-2	.	.	0	44	.
CCOC(=O)CSc1nc(N)c(C#N)c(-c2cccs2)c1C#N	-17	-1	-2	100	44*	6	0
Cc1ccc(OCC(=O)NC2CCS(=O)(=O)C2)c([N+](=O)[O-])n1 (stereo not given)	0	-1	-1	3	12	9	0
O=C(COC(=O)/C=C/c1cccs1)Nc1ccc(F)cc1	7	0	-1	3	i	9	.
COc1cc(/C=C(/C#N)C(=O)NCc2ccccc2)cc(OC)c1OC	-1	-3	-1	3	i	2	.
CS(=O)(=O)NNC(=O)c1sccc1OCc1ncc(C(F)(F)F)cc1Cl	-2	-1	-1	-3	14	0	7
CC(C)c1nc2sc3c(=O)[nH]cnc3c2c2c1CCC2	-24	0	0	13	0	0	.
N#Cc1ccccc1NC(=O)CNc1ccccc1N1CCCCC1	3	0	1	7	160*	-4	255
CCc1ccc(-c2cc(C)no2)cc1S(=O)(=O)N1CCOc2ccccc21	-11	-2	2	-3	0	4	.
CC(C)OC(=O)CSc1nnc(SCc2cccc3ccccc23)s1	3	-1	-3	100	29*	-5	0
CC1CCN(c2ccccc2NC(=O)c2cc3ccccc3o2)CC1	-11	0	0	82	97*	0	0
Cc1ccc(N(C(C)C(=O)N2CCCCC2)S(C)(=O)=O)cc1C (stereo not given)	-4	0	-2	-2	25*	6	0
CC(OC(=O)c1ccc(-n2cnnn2)cc1)C(=O)N(C)c1ccccc1 (stereo not given)	.	-1	.	.	14	5	1
CCS(=O)(=O)N1CCC(c2nc3ccccc3[nH]2)CC1	1	-4	-2	-7	i	8	.
CCCCNC(=O)CN(c1cccc(Br)c1)S(C)(=O)=O	-3	-2	-3	-1	32*	-11	0
CCCNC(=O)Cc1ccsc1	1	-3	-3	-2	12	5	0
Cc1cccc(-c2noc(-c3ccccc3C(=O)NCC3CCCO3)n2)c1 (stereo not given)	4	1	-2	4	14	5	-1
Cc1cc(=O)oc2ccc(OCc3ccccc3)cc12	-2	0	3	1	.	3	i
COc1ccc(/C(N)=N/OC(=O)Cc2ccccc2OC)cc1	-3	-3	-1	-9	12	-7	1
COc1cc(/C=C2/C(=O)NN(c3cccc(F)c3)C2=O)ccc1OC(=O)c1ccco1	7	4	1	100	0	-2	.
Oc1ccc(Nc2nc(-c3cccnc3)cs2)cc1	6	-1	-1	0	-2	3	.
SMILES	Rv3671c inh	FadD28 FP inh	Mtb UGM inh	Mtb betalactam	Vc quorum ag-1	MazF activator	Vc quorum ag-2
Cc1cccnc1C1=NOC(Cc2ccccc2)C(=O)N1C (stereo not given)	.	-3	.	.	-1	.	.
COc1cc(CN2C[C@@H](CO)O[C@@H](n3cnc4c(N(C)C(C)C)ncnc43)C2)cc(OC)c1OC	.	0	.	.	0	.	.
CCCCN1C(=O)C(CC(=O)NCc2ccco2)CC(C(=O)N2CCOCC2)=C1C (stereo not given)	.	-4	.	.	0	5	.
Cc1nc2ccccc2n1CC(=O)OCC(=O)NCc1ccccc1	-2	1	1	10	i	0	.
CC(Sc1ncnc2sccc12)C(=O)Nc1ccc(S(N)(=O)=O)cc1 (stereo not given)	-1	-1	-1	1	.	0	.
Cc1ncc(S(=O)(=O)c2ccccc2)c(-c2ccc(Cl)cc2Cl)n1	-9	0	-3	-4	17*	-8	0
CCOC(=O)C1(CCOc2ccccc2)CCN(Cc2cccc(OC)c2OC)CC1	5	-1	-4	6	0	0	.
OCCN1CCN(CC(O)COc2ccc(Cl)cc2)CC1 (stereo not given)	-1	0	-4	-5	17*	4	0
CN1OC[C@@H]2CN(S(=O)(=O)c3ccccc3)[C@H](c3ccc(-n4ccnc4)cc3)C[C@@H]21	.	-4	.	.	.	.	.
CCN(CC(=O)Nc1c(F)cccc1F)C(=O)C1CC(=O)N(c2ccccc2OC)C1 (stereo not given)	-5	-4	0	-7	12	-1	0
COC(=O)c1ccccc1NC(=O)Cn1cc2c(n1)CCC(C)C2 (stereo not given)	-1	-1	-1	-10	30*	-5	28
COc1ccc(-c2csc(Nc3ccc(S(N)(=O)=O)cc3)n2)cc1	4	-3	-4	13	.	0	.
Cc1cnc(C(=O)OCC(=O)NC(=O)NC(C)C)cn1	2	0	-1	-4	33*	-5	0
O=C1c2cccc3c([N+](=O)[O-])ccc(c23)C(=O)N1c1ccccn1	-2	-14	3	100	i	13	.
Cc1nc(C(F)(F)F)ccc1C(=O)N1CCC1(C)C(=O)NS(=O)(=O)c1cccc(C#N)c1 (stereo not given)	.	-2	.	.	0	.	.
CCOc1ccc(CCNC(=O)COC(=O)Cc2c[nH]c3ccccc23)cc1OCC	-5	0	2	-5	-1	-3	.
Cc1ccc2[nH]c(=O)c(CN(C)C(=O)c3cccs3)cc2c1	-1	0	3	1	-1	16	.
COc1ccccc1C(=O)NCCC(=O)NCC1CCCO1 (stereo not given)	-1	0	0	2	-1	9	.
Cc1ccc(C)c(-n2c(Cc3cccs3)n[nH]c2=S)c1	-2	0	1	-4	13	3	0
N#C/C(=C/C1=C(N2CCOCC2)C(=C/c2ccc(Cl)cc2)/CC1)C(=O)Nc1ccccc1F	.	0	.	.	-3	-98	.
COc1cc(/C=N/NC(=O)c2cc3ccccc3cc2O)ccc1OCCN1CCCCC1	3	-3	0	9	0	7	.
O=C(COC(=O)C1CCN(S(=O)(=O)c2cccs2)CC1)c1ccc2c(c1)OCCO2	-2	-1	-3	4	-1	-5	.
CCOc1ccc(CCNC(=O)COC(=O)Cc2ccc(F)cc2)cc1OCC	1	-2	-2	-9	14	5	3
